Results on 6 compounds are retold here after PubChem BioAssay.

Experiment [1] deals with Plasmodium falciparum Sir2 (PF13_0152, Sir2A). Briefly: pfSir2 binders on small-molecule microarrays, primary screen, biochemical, small-molecule microarray, 635 nm fluorescence (AID 1098).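 Further: score merges spot fluorescence intensity with its signal-to-noise ratio.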 The settings on record: small-molecule microarray binding, fluorescence 635 nm; higher = more signal.
Experiment [2] is described as follows: small-molecule microarray binders of probe aDKK1, primary screen, biochemical, biotinylated probe, 635/667 nm fluorescence (AID 1099).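 Further: score merges 667nm spot fluorescence with signal to noise across triplicate slides.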 Particulars: higher = more signal.
A short description of experiment [3]: small-molecule microarray binders of probe aCHRDL2, primary screen, biochemical, biotinylated probe, 635/667 nm fluorescence (AID 1100). Particulars: higher = more signal.
The nature of experiment [4]: splicing luciferase reporter signal modulators, primary screen, spliceosome inhibition project, cell-based, HEK293, splice +/- reporter (AID 1101).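 Further: HEK293 cells carrying a splicing-competent luciferase reporter gene; test concentration not given here.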 Particulars: luminescence, 24 h, higher = more signal, called active from +8 up or from −8 down. Background: Reporter assays use an easily measured gene product as a stand-in for the process of interest.
Experiment [5] deals with Fibroblast growth factor 10 (Homo sapiens) (UniProt O15520). Briefly: FGF10 binders on small-molecule microarrays, primary screen, biochemical, small-molecule microarray, 635 nm fluorescence (AID 1102). Particulars: FGF10 binding, fluorescence 635 nm, higher = more signal.
Chain of Fibroblast growth factor 10 (Homo sapiens) (O15520 whole entry, looked up): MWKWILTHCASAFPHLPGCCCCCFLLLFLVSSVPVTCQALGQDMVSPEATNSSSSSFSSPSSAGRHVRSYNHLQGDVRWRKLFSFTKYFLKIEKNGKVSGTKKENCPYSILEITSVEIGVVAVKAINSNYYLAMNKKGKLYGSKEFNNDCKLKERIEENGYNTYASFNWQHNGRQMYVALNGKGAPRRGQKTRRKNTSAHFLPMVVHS
Experiment [6] concerns glycogen synthase kinase-3 (GSK3A per assay name; protocol says GSK3B). Briefly: GSK3 binders on small-molecule microarrays, primary screen, biochemical, small-molecule microarray, 635 nm fluorescence, GSK3A (AID 1103). Further: the record names both GSK3A and GSK3B. Particulars: small-molecule microarray binding, fluorescence 635 nm; higher = more signal.
Experiment [7] addresses Epidermal growth factor receptor (Homo sapiens) (UniProt P00533). Nature of the experiment: EGFR binders on small-molecule microarrays, primary screen, biochemical, small-molecule microarray, 635 nm fluorescence (AID 1104).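 Further: score merges 667 nm emission intensity with spot signal to noise over triplicate slides.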 Particulars: EGFR binding, higher = more signal.
In experiment [8] the target is Follistatin-related protein 3 (Homo sapiens) (UniProt O95633). Nature of the experiment: FSTL3 binders on small-molecule microarrays, primary screen, biochemical, small-molecule microarray, 635 nm fluorescence (AID 1105).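 Further: score merges emission near 667 nm and signal to noise per printed spot across three slides.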 The settings on record: FSTL3 binding, higher = more signal.
Chain of Follistatin-related protein 3 (Homo sapiens) (O95633 whole entry, looked up): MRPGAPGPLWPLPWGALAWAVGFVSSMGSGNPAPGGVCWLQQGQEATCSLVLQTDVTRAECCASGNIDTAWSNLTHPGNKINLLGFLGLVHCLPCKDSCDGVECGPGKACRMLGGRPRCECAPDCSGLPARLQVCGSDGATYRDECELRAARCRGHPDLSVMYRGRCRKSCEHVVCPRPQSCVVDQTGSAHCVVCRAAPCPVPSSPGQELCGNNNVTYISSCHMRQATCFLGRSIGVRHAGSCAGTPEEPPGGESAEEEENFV
For experiment [9], the target named is Dickkopf-related protein 1 (Homo sapiens) (UniProt O94907). Briefly: DKK1 binders on small-molecule microarrays, primary screen, biochemical, small-molecule microarray, 635 nm fluorescence scan (AID 1106).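 Further: score merges emission near 667 nm with signal to noise over three replicate slides.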 Particulars: DKK1 binding, higher = more signal.
Chain of Dickkopf-related protein 1 (Homo sapiens) (O94907 whole entry, looked up): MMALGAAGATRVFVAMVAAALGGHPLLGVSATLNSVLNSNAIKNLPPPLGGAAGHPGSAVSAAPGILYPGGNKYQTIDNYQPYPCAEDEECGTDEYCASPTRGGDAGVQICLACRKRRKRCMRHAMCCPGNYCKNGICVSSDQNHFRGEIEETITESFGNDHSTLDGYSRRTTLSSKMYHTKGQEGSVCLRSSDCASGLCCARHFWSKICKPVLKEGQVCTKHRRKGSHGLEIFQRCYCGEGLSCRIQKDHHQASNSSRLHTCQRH
In experiment [10] the test system is Inhibin beta A chain (activin A). Nature of the experiment: INHBA (activin A) binders on microarrays, primary screen, biochemical, small-molecule microarray, 635 nm fluorescence scan (AID 1107).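 Further: mouse activin A protein probed at 4.33 µg/mL on printed slides; score merges bound-protein fluorescence near 667 nm with spot signal-to-noise.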 The settings on record: small-molecule microarray binding, higher = more signal.
Experiment [11] relates to Human papillomavirus type 1a protein E7 (residues 44-93). Briefly: HPV1a E7 fragment binders on microarrays, primary screen, biochemical, small-molecule microarray, residues 44-93, 635 nm fluorescence (AID 1108).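 Further: E7 fragment applied at 1 µg/mL in TBST for 1 h at 4 C; score combines spot fluorescence with its signal to noise ratio.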 The settings on record: small-molecule microarray binding, fluorescence 635 nm; higher = more signal.
A short description of experiment [12]: modulators of HCV replicon luciferase signal, primary screen, HCV replication inhibitor project, Huh7 cells, luciferase reporter (AID 1109).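 Further: huh7 hepatoma cells harbouring a luciferase neomycin HCV replicon reporter; luciferase luminescence as measure of HCV replicon replication; test concentration not given here.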 Particulars: 48 h, higher = more signal. In general terms: In antiviral work, replicon cells carry a viral genome segment that copies itself.
The target in experiment [13] is Left-right determination factor 2 (Homo sapiens) (UniProt O00292). Briefly: LEFTY2 binders on small-molecule microarrays, primary screen, biochemical, small-molecule microarray, 635 nm fluorescence scan (AID 1110). Particulars: LEFTY2 binding, higher = more signal.
Chain of Left-right determination factor 2 (Homo sapiens) (O00292 whole entry, looked up): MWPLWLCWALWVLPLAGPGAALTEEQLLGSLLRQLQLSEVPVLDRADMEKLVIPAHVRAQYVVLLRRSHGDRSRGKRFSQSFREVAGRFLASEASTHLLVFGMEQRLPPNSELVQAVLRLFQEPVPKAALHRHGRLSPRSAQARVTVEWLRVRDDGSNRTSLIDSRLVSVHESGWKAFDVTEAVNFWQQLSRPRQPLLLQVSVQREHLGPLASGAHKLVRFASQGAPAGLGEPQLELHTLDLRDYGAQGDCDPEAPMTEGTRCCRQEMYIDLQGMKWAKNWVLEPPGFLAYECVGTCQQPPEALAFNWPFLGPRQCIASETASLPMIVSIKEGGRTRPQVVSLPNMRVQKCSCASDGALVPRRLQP
Experiment [14] has as its target Calmodulin-1 (Homo sapiens) (UniProt P0DP23). Nature of the experiment: CALM1 binders on microarrays, EGTA buffer, profiling panel, biochemical, small-molecule microarray, Cy5-labelled CALM1 (AID 1111).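 Further: labelled calmodulin applied in Tris saline Tween buffer holding calcium plus EGTA and DTT.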 The settings on record: Cy5-CALM1 binding fluorescence, higher = more signal.
The target is the same in experiment [15]. Briefly: calcium-bound CALM1 binders on microarrays, profiling panel, artefact control for SMM control-protein annotation, biochemical, small-molecule microarray, Cy5-labelled CALM1, plus calcium (AID 1112).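 Further: score merges spot fluorescence with signal to noise from triplicate slides.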 The settings on record: Cy5-CALM1 binding fluorescence, higher = more signal.
The nature of experiment [16]: small-molecule microarray binders of probe aWnt5a, primary screen, biochemical, biotinylated probe, 635/667 nm fluorescence (AID 1113).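 Further: score merges 667 nm fluorescence intensity with signal-to-noise per printed feature.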 The settings on record: higher = more signal.
The nature of experiment [17]: small-molecule microarray binders of probe aShh, primary screen, biochemical, biotinylated probe, 635/667 nm fluorescence (AID 1114).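 Further: probe is biotin-labelled aShh protein from a stem cell growth factor screen; measures binding of labelled protein to compounds printed on the slide; score merges feature fluorescence at 667 nm with signal-to-noise.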 The settings on record: higher = more signal.
The nature of experiment [18]: small-molecule microarray binders of probe aNog, primary screen, biochemical, biotinylated probe, 635/667 nm fluorescence (AID 1115).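 Further: probe is biotinylated aNog protein used at 0.15 µg/mL for 1 h at 4 C; z-score combines 667 nm fluorescence of each spot with its signal to noise.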 Particulars: higher = more signal.
The target of experiment [19] is Torsin-1A-interacting protein 1 (Homo sapiens) (UniProt Q5JTV8). Briefly: LAP1 binders from COS7 cell lysate, primary screen, small-molecule microarray, 635/667 nm fluorescence (AID 1116). Particulars: COS7-hLAP1 lysate binding, 635 nm fluorescence, higher = more signal.
Chain of Torsin-1A-interacting protein 1 (Homo sapiens) (Q5JTV8 whole entry, looked up): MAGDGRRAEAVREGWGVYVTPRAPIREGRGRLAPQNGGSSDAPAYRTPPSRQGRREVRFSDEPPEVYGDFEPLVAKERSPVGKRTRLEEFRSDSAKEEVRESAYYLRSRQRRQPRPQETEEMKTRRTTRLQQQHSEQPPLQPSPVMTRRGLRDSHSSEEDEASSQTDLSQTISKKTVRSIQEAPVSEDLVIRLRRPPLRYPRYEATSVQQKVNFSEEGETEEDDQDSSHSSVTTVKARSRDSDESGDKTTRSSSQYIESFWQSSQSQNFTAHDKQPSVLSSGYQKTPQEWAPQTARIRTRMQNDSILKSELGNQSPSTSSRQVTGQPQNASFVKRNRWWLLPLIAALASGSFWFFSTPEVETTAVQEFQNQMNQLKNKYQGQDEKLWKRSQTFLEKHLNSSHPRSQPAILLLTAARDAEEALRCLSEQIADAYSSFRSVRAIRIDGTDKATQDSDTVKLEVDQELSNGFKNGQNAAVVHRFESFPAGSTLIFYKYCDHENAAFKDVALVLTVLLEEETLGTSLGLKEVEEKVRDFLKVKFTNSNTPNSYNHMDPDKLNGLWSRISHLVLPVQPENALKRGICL
The target in experiment [20] is Alpha-bungarotoxin (Bungarus multicinctus) (UniProt P60615). Nature of the experiment: alpha-bungarotoxin binders on microarray, profiling panel, artefact control for SMM control protein annotation, biochemical, small-molecule microarray, Alexa647 label, 635/667 nm fluorescence (AID 1117). Particulars: alpha-BTX-A647 binding fluorescence, higher = more signal.
Chain of Alpha-bungarotoxin (Bungarus multicinctus) (P60615 whole entry, looked up): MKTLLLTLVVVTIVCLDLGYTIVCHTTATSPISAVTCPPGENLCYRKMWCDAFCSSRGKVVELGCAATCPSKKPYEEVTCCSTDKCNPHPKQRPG

Activity calls are given as the source filed them.

Chain of Epidermal growth factor receptor (Homo sapiens) (P00533 whole entry, looked up): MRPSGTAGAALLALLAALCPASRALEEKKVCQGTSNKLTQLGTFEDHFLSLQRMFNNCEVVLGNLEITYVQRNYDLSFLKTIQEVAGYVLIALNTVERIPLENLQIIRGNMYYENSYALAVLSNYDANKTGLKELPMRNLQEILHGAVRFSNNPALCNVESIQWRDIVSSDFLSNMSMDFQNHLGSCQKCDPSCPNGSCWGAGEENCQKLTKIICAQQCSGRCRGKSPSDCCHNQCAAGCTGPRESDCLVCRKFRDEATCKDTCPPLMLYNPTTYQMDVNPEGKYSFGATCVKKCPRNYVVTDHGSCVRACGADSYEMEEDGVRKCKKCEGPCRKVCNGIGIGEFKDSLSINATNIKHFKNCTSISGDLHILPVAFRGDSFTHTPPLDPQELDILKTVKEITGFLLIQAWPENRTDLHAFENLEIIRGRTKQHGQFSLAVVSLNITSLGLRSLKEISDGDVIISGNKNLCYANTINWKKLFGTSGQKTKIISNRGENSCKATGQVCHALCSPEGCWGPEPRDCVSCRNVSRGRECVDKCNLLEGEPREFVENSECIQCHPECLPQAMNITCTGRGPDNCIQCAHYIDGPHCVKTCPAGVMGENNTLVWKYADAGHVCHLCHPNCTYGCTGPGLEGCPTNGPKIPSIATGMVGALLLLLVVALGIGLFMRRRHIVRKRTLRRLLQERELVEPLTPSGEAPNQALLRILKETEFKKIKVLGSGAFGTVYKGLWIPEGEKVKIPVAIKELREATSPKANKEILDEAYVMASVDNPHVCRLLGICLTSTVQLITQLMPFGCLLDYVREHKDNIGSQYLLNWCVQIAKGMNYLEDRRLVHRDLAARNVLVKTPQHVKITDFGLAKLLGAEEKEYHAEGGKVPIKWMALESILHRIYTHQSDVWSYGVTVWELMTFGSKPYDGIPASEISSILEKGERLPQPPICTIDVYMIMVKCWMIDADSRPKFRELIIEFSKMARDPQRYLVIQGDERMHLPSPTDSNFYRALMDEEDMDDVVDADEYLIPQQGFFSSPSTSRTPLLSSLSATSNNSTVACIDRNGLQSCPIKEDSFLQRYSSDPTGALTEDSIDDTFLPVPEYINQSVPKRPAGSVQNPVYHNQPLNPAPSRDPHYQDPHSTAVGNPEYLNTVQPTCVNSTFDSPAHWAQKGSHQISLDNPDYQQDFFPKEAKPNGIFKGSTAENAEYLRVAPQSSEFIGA

For `O=C1O[C@@H](c2ccccc2)[C@@H](c2ccccc2)N2[C@@H](c3ccccc3OCCO)[C@]3(C(=O)Nc4ccc(C#CCCO)cc43)[C@@H](C(=O)NC[C@H](O)c3ccccc3)[C@H]12`, the composite z-score is 1.69 in experiment [1]; 1.93 in [2]; 1.51 in experiment [3]; 0.428 in [5]; -0.0642 in experiment [6]; 0.249 in experiment [7]. Further, the composite z-score in experiment [8] was 1.35; in [9], 0.172; in [10], 1.41; in experiment [11], 1.49; in [13] it was -0.274; in experiment [14] it was 2.34. Besides, the composite z-score was 0.953 in [15]; 0.489 in [16]; -0.212 in experiment [17]; 2.45 in [18]; 2.7 in experiment [19]; 2.55 in experiment [20]. For the same compound, the figures for the z-score in experiment [4] and in experiment [12] were -0.393 (inactive) and -0.871, respectively.

`CCCC#C[Si](O[C@H](CC)c1cn(Cc2ccccc2)nn1)(C(C)C)C(C)C`: the composite z-score is 0.524 in experiment [1]; 0.109 in experiment [2]; -0.263 in experiment [3]; 0.852 in experiment [5]; 0.49 in experiment [6]; 0.375 in [7]. The composite z-score was 1.11 in experiment [8]; 0.576 in experiment [9]; -0.0374 in experiment [10]; 1.29 in [11]; 0.631 in experiment [13]; -0.0722 in experiment [14]. Further, the composite z-score in experiment [15] is -0.337; in experiment [16], 0.0799; in [17], -0.153; in [18], -0.234; in experiment [19], 0.927; in experiment [20], 1.11. In addition, the values for the z-score in [4] and in experiment [12] were -0.539 (inactive) and -0.283, respectively.

As for `CN(C)CCCNC(=O)[C@@]1(Cc2ccccc2I)c2ccccc2C(=O)N(C2CCCCC2)[C@H]1c1ccc(CO)cc1`, the composite z-score in experiment [1] worked out at 0.856; in experiment [2], 1.13; in experiment [3] it was 0.532; in experiment [5], 0.269; in experiment [6], 1.03; in [7], 0.0863. Also, the composite z-score turned out to be 0.383 in experiment [8]; 0.183 in [9]; 1.32 in [10]; 0.664 in experiment [11]; 0.0837 in [13]; 1.71 in experiment [14]. For the same compound, the composite z-score is 1.2 in experiment [15]; -0.0057 in experiment [16]; 1.26 in [17]; 0.0646 in [18]; 1.02 in experiment [19]; 2.57 in [20]. In addition, the z-score is -4.61 (inactive) in experiment [4] and -3.49 in experiment [12].

Take `C=CCC(OC(C)=O)[C@@H]1[C@@H](N(Cc2cccc3ccccc23)C(=O)c2ccc(-c3ccccc3)cc2)c2cc(OCCCO)ccc2N1C(=O)Cc1ccc2ccccc2c1` (stereo not given in full): the composite z-score was -0.121 in experiment [1]; -0.0459 in experiment [2]; 0.428 in experiment [3]; -0.179 in experiment [5]; -0.328 in experiment [6]; -0.0303 in experiment [7]. Moreover, the composite z-score in experiment [8] is 0.228; in experiment [9] it was -0.624; in experiment [10], 0.45; in [11] it was -0.515; in experiment [13], -0.181; in experiment [14], 0.858. The composite z-score is 0.912 in experiment [15]; 0.0399 in [16]; 0.0278 in [17]; -0.0773 in experiment [18]; 0.438 in experiment [19]; 0.106 in experiment [20]. Also, the z-score in [4] was -1.08 (inactive); in [12], -0.105.

With `COC(=O)C1=CC(CCCO)=CC(c2cccs2)N(Cc2cc3c(cc2Br)OCO3)C=C1C(=O)OC` (stereo not given), the composite z-score stood at 1.53 in experiment [1]; 0.718 in experiment [2]; 0.628 in experiment [3]; 1.17 in experiment [5]; 1.3 in experiment [6]; 0.511 in experiment [7]. Moreover, the composite z-score came to 0.908 in [8]; 0.166 in experiment [9]; 1.01 in experiment [10]; 0.931 in experiment [11]; 0.578 in experiment [13]; 1.69 in experiment [14]. Also, the composite z-score is 0.458 in experiment [15]; 0.0618 in [16]; 0.246 in experiment [17]; -0.0381 in experiment [18]; 0.834 in experiment [19]; 2.49 in [20]. Also, the figures for the z-score in experiment [4] and in [12] were -0.478 (inactive) and -1.64, respectively.

With `COc1ccc(C(O)C2C=CC3C(=O)NC(=O)C3N2Nc2ccc(Cl)cc2Cl)c2ccccc12` (stereo not given), the composite z-score in [1] was 0.828; in experiment [2], 0.913; in [3] it was 1.15; in experiment [5], 0.0892; in experiment [6], 0.15; in experiment [7] it was -0.582. For the same compound, the composite z-score in experiment [8] is 0.483; in experiment [9] it was -0.284; in experiment [10], 1.14; in experiment [11], 0.795; in experiment [13] it was -0.65; in experiment [14] it was 2.02. For the same compound, the composite z-score in experiment [15] was 1.08; in experiment [16], -0.181; in experiment [17], -0.116; in experiment [18] it was -1.02; in experiment [19], 0.693; in experiment [20], 1.17. The z-score in [4] was -0.744 (inactive); in [12], -0.0178.
